These results are taken from publication PMC7862700, “An all-to-all approach to the identification of sequence-specific readers for epigenetic DNA modifications on cytosine”.

Test in all cases: DAPPL (digital affinity profiling via proximity ligation, sequencing); 10 mM Tris-HCl pH 7.5, 50 mM NaCl, 1 mM DTT, 4% glycerol, room temperature, 30 min; GST-TFs on glutathione beads, 16-mer random dsDNA library, 0.1% formaldehyde crosslink after washing; high values mean tight binding
For one test, the target named is T1, FLI1 (Homo sapiens, UniProt Q01543 1-452).
T1 sequence: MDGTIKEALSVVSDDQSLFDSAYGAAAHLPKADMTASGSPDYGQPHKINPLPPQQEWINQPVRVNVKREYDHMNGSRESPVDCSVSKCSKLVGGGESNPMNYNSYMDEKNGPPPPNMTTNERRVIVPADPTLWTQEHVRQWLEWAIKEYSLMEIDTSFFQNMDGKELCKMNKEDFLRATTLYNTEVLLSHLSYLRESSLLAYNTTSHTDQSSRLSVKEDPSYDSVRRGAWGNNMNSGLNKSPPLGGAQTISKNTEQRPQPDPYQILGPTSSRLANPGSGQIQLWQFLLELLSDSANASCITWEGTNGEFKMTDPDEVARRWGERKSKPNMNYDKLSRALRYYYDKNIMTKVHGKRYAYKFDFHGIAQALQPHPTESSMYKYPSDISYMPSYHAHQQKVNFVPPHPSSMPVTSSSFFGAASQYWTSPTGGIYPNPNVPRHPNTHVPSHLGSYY
The following applies: protein: recombinant; tags: N-terminal GST; dsDNA, one strand shown. The essentials:
(§1)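 Sequencing on an Illumina NextSeq500 followed washing, crosslinking with 0.1% formaldehyde, proximity ligation (BsaI/T4 ligase, 1 h, 37 °C) and PCR amplification of pools that had been incubated for 30 min at room temperature with 200 nmole of a random double-stranded 16-mer DNA library in Tris/NaCl/DTT/glycerol buffer. Each pool held DNA-barcoded human transcription factors, expressed in yeast as GST fusions and captured on glutathione beads, plus a tag-only sample. Binding signal is a hexamer's read frequency for a factor divided by its frequency in the tag-only sample.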

For a further test, the target named is T2, ELK1 (Homo sapiens, UniProt P19419 1-428).
T2 sequence: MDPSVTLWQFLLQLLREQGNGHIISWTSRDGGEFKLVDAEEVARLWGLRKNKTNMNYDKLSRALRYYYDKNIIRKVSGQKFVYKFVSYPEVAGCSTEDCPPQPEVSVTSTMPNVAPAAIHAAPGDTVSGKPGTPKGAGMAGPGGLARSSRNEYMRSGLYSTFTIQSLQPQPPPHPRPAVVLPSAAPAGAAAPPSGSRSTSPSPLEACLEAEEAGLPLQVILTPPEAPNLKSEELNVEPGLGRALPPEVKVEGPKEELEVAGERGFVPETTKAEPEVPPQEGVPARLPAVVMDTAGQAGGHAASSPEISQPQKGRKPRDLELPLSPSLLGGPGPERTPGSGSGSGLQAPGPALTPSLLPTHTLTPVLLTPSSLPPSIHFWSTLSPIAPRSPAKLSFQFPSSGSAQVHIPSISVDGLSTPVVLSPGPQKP
The following applies: protein: recombinant; tags: N-terminal GST; dsDNA, one strand shown. The essentials:
as §1

Another test concerns the target T3, GABPA (Homo sapiens, UniProt Q06546 1-454).
T3 sequence: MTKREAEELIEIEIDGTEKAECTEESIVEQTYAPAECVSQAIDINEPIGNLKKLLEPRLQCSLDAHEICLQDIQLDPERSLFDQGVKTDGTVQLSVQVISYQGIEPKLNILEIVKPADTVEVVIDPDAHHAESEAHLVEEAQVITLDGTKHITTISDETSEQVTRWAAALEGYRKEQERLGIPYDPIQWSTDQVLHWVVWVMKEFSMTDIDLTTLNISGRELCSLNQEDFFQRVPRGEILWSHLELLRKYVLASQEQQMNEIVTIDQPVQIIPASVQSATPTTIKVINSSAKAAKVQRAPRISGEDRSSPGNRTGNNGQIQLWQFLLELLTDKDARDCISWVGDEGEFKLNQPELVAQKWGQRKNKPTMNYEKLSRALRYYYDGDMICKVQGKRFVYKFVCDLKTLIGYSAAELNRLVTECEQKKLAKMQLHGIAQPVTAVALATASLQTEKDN
The following applies: protein: recombinant; tags: N-terminal GST; dsDNA, one strand shown. The essentials: as §1

Another test addresses T4, ERG (Homo sapiens, UniProt P11308 1-479).
T4 sequence: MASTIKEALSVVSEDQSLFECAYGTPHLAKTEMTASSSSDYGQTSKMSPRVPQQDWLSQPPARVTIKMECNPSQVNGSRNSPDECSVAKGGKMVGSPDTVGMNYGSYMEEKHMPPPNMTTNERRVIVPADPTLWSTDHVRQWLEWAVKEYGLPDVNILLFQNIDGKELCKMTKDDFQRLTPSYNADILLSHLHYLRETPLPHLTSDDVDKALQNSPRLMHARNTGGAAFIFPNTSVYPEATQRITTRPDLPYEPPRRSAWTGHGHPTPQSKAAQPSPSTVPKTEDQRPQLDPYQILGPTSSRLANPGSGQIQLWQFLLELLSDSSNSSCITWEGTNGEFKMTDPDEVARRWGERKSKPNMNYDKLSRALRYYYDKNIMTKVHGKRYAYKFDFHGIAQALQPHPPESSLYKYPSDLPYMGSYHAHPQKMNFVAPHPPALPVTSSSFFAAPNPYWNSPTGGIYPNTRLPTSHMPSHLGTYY
The settings on record: protein: recombinant; tags: N-terminal GST; dsDNA, one strand shown. The gist of the method: as §1

For a further test, the target named is ELF1 (Homo sapiens, UniProt P32519 1-619). The settings on record: protein: recombinant; tags: N-terminal GST; dsDNA, one strand shown. The gist of the method:
as §1

The target of a further test is T5, EHF (Homo sapiens, UniProt Q9NZC4 1-300).
T5 sequence: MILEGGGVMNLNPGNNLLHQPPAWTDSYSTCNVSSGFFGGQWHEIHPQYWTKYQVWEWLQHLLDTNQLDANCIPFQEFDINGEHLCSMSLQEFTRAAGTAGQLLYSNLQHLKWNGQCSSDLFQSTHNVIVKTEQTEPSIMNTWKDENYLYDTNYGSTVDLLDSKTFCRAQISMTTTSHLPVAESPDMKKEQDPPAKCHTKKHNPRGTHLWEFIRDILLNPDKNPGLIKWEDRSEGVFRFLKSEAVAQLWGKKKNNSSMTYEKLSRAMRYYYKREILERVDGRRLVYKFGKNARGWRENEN
The following applies: protein: recombinant; tags: N-terminal GST; dsDNA, one strand shown. The gist of the method: as §1

The target of a further test is SPIB (Homo sapiens, UniProt Q01892 1-262). The following applies: protein: recombinant; tags: N-terminal GST; dsDNA, one strand shown. The essentials:
as §1

For a further test, the target named is T6, ELK3 (Homo sapiens, UniProt P41970 1-407).
T6 sequence: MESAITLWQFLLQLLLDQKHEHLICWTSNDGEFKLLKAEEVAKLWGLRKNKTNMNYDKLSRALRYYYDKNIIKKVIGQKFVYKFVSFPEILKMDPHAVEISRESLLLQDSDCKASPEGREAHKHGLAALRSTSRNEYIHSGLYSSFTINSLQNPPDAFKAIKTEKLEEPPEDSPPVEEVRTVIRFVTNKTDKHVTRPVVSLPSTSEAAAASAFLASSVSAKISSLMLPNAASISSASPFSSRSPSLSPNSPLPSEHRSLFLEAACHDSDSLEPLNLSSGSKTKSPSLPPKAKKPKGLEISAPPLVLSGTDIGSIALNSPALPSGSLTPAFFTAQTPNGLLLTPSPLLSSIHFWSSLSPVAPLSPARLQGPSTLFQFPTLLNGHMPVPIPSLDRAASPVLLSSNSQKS
The settings on record: protein: recombinant; tags: N-terminal GST; dsDNA, one strand shown. The gist of the method:
as §1

A further test concerns the target T7, FEV (Homo sapiens, UniProt Q99581 1-238).
T7 sequence: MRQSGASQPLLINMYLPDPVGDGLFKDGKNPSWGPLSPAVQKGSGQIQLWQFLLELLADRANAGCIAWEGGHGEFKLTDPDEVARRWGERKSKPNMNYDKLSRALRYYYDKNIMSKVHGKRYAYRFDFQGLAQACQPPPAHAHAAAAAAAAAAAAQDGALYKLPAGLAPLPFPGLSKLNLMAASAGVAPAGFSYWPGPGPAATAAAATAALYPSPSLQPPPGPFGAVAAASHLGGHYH
The following applies: protein: recombinant; tags: N-terminal GST; dsDNA, one strand shown. The gist of the method:
as §1

Another test deals with ETV5 (Homo sapiens, UniProt P41161 1-510). The following applies: protein: recombinant; tags: N-terminal GST; dsDNA, one strand shown. The essentials: as §1
Chain of ETV5 (P41161 whole entry): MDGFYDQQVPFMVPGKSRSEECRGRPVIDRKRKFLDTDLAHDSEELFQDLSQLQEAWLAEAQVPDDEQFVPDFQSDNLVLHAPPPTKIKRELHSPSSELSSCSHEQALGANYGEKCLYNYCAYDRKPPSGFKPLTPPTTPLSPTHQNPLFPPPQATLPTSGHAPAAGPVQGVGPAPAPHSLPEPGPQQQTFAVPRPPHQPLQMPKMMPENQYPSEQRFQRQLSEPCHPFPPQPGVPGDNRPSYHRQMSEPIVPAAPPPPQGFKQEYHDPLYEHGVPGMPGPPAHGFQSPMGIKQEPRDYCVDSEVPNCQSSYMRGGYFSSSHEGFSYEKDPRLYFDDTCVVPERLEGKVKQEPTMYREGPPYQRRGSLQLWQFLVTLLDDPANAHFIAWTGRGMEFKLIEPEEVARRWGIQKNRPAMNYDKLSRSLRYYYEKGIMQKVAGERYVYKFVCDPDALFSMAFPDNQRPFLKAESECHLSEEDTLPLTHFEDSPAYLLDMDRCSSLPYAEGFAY
The next test addresses HSF1 (Homo sapiens, UniProt Q00613 1-529). The following applies: protein: recombinant; tags: N-terminal GST; chain copies: 3; dsDNA, one strand shown. The gist of the method: as §1
In another test the target is T8, SPIC (Homo sapiens, UniProt Q8N5J4 1-248).
T8 sequence: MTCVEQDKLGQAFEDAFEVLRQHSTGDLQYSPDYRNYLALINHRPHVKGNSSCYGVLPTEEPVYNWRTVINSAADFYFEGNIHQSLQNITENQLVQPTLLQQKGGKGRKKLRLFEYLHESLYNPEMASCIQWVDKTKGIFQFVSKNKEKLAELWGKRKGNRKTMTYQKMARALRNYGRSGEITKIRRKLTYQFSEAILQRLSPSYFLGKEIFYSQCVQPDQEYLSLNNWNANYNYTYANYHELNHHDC
The settings on record: protein: recombinant; tags: N-terminal GST; dsDNA, one strand shown. The gist of the method:
as §1

The target in the next test is ELF4 (Homo sapiens, UniProt Q99607 1-663). The settings on record: protein: recombinant; tags: N-terminal GST; dsDNA, one strand shown. The essentials: as §1
Chain of ELF4 (Q99607 whole entry): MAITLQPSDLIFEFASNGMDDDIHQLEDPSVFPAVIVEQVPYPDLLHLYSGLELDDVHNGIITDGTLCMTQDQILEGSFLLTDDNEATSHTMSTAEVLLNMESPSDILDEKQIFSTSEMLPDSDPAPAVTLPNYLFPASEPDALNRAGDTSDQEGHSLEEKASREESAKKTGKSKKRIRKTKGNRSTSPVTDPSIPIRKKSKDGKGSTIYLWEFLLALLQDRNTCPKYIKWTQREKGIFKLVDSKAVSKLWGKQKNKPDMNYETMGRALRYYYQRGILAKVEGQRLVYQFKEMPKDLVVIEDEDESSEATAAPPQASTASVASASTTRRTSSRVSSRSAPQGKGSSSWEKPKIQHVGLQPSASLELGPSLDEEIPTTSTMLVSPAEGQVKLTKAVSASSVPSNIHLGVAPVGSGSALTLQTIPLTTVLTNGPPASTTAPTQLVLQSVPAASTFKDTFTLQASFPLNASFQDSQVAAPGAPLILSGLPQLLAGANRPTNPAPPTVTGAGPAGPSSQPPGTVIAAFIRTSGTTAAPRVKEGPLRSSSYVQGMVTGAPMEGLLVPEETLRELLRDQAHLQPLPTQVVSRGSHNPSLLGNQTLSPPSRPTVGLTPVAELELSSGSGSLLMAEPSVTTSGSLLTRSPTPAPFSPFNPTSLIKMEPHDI
For the next test, the target named is T9, ELK4 (Homo sapiens, UniProt P28324-2 1-405).
T9 sequence: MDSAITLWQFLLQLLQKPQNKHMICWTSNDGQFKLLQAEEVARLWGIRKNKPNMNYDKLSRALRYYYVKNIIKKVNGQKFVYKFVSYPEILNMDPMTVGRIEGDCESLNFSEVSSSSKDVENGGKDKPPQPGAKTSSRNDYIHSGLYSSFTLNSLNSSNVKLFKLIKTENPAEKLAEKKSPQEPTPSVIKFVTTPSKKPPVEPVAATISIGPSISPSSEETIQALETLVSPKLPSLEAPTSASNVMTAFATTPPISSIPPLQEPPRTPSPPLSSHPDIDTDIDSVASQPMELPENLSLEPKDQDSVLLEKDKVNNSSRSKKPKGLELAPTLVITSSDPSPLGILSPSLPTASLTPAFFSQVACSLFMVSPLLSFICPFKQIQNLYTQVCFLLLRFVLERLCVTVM
The settings on record: protein: recombinant; tags: N-terminal GST; dsDNA, one strand shown. The gist of the method:
as §1

In the next test the target is T10, ETV2 (Homo sapiens, UniProt O00321 1-342).
T10 sequence: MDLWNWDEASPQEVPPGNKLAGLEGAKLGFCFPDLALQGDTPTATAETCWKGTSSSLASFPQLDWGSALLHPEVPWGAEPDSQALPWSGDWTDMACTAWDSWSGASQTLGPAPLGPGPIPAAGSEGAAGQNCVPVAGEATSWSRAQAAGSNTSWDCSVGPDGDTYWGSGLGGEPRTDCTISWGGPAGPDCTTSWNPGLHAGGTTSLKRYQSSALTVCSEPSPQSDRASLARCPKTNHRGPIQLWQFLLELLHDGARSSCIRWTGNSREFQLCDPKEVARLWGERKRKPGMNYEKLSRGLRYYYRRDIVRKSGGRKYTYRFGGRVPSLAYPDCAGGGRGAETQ
The following applies: protein: recombinant; tags: N-terminal GST; dsDNA, one strand shown. The essentials:
as §1

Another test addresses T11, ELF3 (Homo sapiens, UniProt P78545 1-371).
T11 sequence: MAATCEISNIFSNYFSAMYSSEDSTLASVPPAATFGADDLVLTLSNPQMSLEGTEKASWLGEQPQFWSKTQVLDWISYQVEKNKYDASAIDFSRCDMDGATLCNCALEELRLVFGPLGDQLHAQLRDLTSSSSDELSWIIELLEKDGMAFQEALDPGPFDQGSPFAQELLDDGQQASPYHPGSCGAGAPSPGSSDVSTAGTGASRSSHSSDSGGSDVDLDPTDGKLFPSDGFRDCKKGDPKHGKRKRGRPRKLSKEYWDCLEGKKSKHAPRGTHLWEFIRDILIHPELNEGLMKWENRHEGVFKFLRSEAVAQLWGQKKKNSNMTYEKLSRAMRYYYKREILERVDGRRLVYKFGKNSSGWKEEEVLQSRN
The following applies: protein: recombinant; tags: N-terminal GST; dsDNA, one strand shown. The gist of the method: as §1

The next test deals with CRX (Homo sapiens, UniProt O43186 1-299). The settings on record: protein: recombinant; tags: N-terminal GST; dsDNA, one strand shown. The essentials:
as §1

In the next test the target is ETV1 (Homo sapiens, UniProt P50549 1-477). The following applies: protein: recombinant; tags: N-terminal GST; dsDNA, one strand shown. The essentials: as §1
Chain of ETV1 (P50549 whole entry): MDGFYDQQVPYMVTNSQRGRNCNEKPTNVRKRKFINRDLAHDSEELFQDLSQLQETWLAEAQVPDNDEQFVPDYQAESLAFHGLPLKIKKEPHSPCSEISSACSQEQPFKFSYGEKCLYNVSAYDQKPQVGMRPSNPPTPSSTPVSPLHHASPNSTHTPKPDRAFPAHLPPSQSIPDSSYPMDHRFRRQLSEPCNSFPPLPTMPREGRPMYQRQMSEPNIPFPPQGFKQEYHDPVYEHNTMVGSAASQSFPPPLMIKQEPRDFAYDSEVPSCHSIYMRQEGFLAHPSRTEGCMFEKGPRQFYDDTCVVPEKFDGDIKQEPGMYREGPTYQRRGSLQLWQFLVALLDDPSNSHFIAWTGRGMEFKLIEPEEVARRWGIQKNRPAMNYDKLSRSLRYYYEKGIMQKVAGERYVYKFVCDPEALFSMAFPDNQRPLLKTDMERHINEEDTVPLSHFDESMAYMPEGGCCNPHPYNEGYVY

Chain of SPIB (Q01892 whole entry): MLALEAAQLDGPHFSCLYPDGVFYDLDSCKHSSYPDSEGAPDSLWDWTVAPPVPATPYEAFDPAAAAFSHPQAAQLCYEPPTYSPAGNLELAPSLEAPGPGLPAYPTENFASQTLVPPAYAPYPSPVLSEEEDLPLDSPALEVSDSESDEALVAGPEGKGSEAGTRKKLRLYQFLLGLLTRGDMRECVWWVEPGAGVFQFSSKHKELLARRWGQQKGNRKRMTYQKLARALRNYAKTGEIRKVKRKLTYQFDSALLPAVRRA
Chain of CRX (O43186 whole entry): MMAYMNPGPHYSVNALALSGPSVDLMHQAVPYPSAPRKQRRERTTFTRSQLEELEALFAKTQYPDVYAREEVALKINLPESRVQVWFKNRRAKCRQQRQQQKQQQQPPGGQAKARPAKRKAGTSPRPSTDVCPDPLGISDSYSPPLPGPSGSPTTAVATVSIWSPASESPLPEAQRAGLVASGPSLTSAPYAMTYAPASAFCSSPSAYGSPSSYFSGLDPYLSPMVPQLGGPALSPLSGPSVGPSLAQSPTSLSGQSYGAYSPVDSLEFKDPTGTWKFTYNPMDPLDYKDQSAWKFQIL
Chain of HSF1 (Q00613 whole entry): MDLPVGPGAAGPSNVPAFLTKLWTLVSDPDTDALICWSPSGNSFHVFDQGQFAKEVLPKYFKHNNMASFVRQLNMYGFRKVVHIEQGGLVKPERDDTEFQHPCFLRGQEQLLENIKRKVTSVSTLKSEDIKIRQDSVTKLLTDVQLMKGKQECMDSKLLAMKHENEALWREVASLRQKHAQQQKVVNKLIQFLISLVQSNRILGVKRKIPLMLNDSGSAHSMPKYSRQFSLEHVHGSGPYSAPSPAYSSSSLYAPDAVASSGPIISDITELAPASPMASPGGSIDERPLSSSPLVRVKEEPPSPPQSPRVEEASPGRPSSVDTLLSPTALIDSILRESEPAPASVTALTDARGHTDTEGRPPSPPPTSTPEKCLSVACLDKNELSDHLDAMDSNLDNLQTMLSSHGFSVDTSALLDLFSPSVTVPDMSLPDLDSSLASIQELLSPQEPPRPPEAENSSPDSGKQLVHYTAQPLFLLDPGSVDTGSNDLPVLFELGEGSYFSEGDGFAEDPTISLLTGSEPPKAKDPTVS
Chain of ELF1 (P32519 whole entry): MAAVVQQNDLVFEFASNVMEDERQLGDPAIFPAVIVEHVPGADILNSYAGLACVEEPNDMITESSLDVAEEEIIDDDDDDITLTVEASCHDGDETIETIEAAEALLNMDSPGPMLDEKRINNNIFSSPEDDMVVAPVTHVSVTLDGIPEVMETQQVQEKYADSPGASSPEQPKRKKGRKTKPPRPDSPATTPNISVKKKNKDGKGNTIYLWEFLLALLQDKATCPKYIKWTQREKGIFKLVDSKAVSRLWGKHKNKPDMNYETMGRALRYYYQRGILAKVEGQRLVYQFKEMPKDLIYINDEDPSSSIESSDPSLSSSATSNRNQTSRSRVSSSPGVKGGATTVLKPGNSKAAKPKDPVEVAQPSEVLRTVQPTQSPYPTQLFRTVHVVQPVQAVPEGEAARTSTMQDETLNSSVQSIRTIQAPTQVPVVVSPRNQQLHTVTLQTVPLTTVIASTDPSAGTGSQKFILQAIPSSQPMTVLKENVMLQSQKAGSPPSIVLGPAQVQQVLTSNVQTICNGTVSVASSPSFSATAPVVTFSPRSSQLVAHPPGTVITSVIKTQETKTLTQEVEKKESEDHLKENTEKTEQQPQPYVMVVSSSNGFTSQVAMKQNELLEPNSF

For TACCTG, the binding signal is 1.13 fold enrichment (6-mer frequency, TF over GST control) with FLI1; 1.21 fold enrichment (6-mer frequency, TF over GST control) with ELK1; 1.12 fold enrichment (6-mer frequency, TF over GST control) with GABPA; 1.17 fold enrichment (6-mer frequency, TF over GST control) in the test with ERG; 1.09 fold enrichment (6-mer frequency, TF over GST control) in the test with ELF1; 1.16 fold enrichment (6-mer frequency, TF over GST control) in the test with EHF. Also, the binding signal was 1.25 fold enrichment (6-mer frequency, TF over GST control) with SPIB; 1.15 fold enrichment (6-mer frequency, TF over GST control) in the test with ELK3; 1.11 fold enrichment (6-mer frequency, TF over GST control) with FEV; 1.19 fold enrichment (6-mer frequency, TF over GST control) with ETV5; 1.04 fold enrichment (6-mer frequency, TF over GST control) with HSF1; 1.04 fold enrichment (6-mer frequency, TF over GST control) in the test with SPIC. Moreover, the binding signal is 1.14 fold enrichment (6-mer frequency, TF over GST control) in the test with ELF4; 1.07 fold enrichment (6-mer frequency, TF over GST control) with ELK4; 1.14 fold enrichment (6-mer frequency, TF over GST control) with ETV2; 1.15 fold enrichment (6-mer frequency, TF over GST control) with ELF3; 1.11 fold enrichment (6-mer frequency, TF over GST control) with CRX; 1.27 fold enrichment (6-mer frequency, TF over GST control) in the test with ETV1.
